Bioassay records: PubChem, Johns Hopkins Ion Channel Center
Compounds with a hit are over-represented: about 1.6% of the library has one in this group of screens.
KCNQ2 pot = potentiators of rat KCNQ2 potassium channel. hit rate 0.54% among 310,000. Potassium voltage-gated channel subfamily KQT member 2 (Rattus norvegicus), O88943. CHO-K1 KCNQ2, FluxOR thallium flux fluorescence; active compounds read high. B-score at 10 µM;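 active means fluorescence ratio B-score at least 3 SD of library B-scores, with initial fluorescence B-score within 3 of them, cut at about 5.3 in these data; same plate scores as AID 2156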;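 further: B-score of peak minus minimum over baseline fluorescence ratio after K+ and Tl+ stimulus; positive B-score means potentiation of KCNQ2 with more thallium influx and brighter signal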
Target sequence (O88943 whole entry, looked up): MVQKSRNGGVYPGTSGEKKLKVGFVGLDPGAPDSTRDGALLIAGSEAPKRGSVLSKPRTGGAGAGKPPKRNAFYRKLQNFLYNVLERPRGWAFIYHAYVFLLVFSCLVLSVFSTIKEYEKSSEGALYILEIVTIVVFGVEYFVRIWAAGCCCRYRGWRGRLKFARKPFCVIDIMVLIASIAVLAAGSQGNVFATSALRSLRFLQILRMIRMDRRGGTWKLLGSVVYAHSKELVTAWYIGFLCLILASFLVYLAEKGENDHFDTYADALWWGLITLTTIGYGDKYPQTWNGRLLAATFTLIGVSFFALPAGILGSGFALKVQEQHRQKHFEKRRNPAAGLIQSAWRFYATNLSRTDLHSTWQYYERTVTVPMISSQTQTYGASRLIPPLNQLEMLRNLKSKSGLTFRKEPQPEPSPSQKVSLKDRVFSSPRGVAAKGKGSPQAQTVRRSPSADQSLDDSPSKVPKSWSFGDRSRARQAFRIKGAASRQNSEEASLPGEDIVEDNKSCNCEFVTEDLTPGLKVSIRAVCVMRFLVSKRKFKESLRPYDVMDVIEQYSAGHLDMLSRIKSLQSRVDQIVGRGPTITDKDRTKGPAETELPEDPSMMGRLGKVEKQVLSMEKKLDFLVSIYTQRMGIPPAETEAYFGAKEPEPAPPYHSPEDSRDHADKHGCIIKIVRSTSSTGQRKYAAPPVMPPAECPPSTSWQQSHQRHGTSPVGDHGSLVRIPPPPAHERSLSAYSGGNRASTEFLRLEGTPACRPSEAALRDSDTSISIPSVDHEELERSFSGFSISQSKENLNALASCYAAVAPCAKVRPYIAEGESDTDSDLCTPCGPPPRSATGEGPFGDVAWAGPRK
KCNQ2 block = rat KCNQ2 potassium channel inhibitors, primary screen, cell-based, CHO-K1, FluxOR thallium flux, B-score. hit rate 1.1% among 310,000. 20 min; active compounds read low. B-score at 10 µM. AID 2156, 2009. Potassium voltage-gated channel subfamily KQT member 2 (Rattus norvegicus), O88943;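 active means fluorescence ratio B-score at most minus 3 library SDs, with starting brightness B-score within 2 library SDs, cut at about -5.5 in these data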
Kir21 conf inh = mouse Kir2.1 channel blockers, retest, confirmation, cell-based, FluxOR thallium flux, duplicate | shares compounds with KCNQ2 pot | Kir2.1-expressing cells, FluxOR thallium flux fluorescence; active compounds read low | Tl flux remaining, % of negative control (active compounds read low), % at 10 µM | hit rate 41% among 2,300 | AID 2032, 2009;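 active means Primary-screen hit whose thallium flux fell at least 3 control SD below untreated wells in both duplicates, with normal baseline fluorescence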
HEK293 Tl flux = counter-screen for Kir2.1 inhibitors: effect in parental HEK293 cells. shares compounds with KCNQ2 pot. FluxOR thallium flux fluorescence; 0% = unstimulated blank wells. FluxOR signal as % of negative control (100 = no effect), % at 10 µM. hit rate 19% among 2,300. AID 2105;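 active means dye signal at least 3 control SD above or below untreated wells in both duplicates, raw fluorescence within 3, either direction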;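 further: percent is based on the flux ratio of peak minus minimum fluorescence over baseline F0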
CHO-K1 ctr = nonspecific thallium flux increase in parental CHO-K1, confirmation, counter-screen for KCNQ2 potentiator project, cell-based, FluxOR thallium flux, duplicate; hit rate 43% among 1,200; shares compounds with KCNQ2 pot; activity increase over 3SD of controls, % at 10 µM; parental CHO-K1 cells, FluxOR thallium flux fluorescence; zero = vehicle mean+3SD, 100% = vehicle-minus-blank window;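 active means signal rise of at least 3 SD above the untreated control mean, in both duplicate wells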;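 further: counter screen of KCNQ2 potentiator hits so any rise reflects channel-independent effects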
KCNQ1 pot spec = human KCNQ1 channel potentiation off-target, confirmation, selectivity assay for KCNQ2 potentiator project, cell-based, CHO, FluxOR thallium flux; hit rate 28% among 1,200; CHO KCNQ1 stable, FluxOR thallium flux fluorescence; beyond 3SD, as % of vehicle-control signal; shares compounds with KCNQ2 pot; activation over 3SD threshold, % at 10 µM;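 active means fluorescence ratio rise of at least 3 SD of vehicle wells above their mean, in both replicate wells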
KCNQ2 pot conf = rat KCNQ2 channel potentiators, confirmation, cell-based, CHO, FluxOR thallium flux, duplicate; AID 2287, 2010; potentiation, less the hit threshold, % at 10 µM; shares compounds with KCNQ2 pot; hit rate 68% among 1,200; CHO-KCNQ2 cells, FluxOR thallium flux fluorescence;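 active means fluorescence ratio rising 3 SD or more over the vehicle control mean in both replicates, plus primary screen hit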;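 further: peak minus minimum thallium fluorescence divided by baseline after K/Tl stimulus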
Kir2-1 sel = mouse Kir2.1 channel activation off-target, confirmation, selectivity assay for KCNQ2 potentiator project, cell-based, HEK293, FluxOR thallium flux; shares compounds with KCNQ2 pot; HEK293 Kir2.1, FluxOR thallium flux fluorescence; activity over 3SD threshold, % at 10 µM; hit rate 2% among 1,200; AID 2345, 2010;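 active means fluorescence ratio rise of at least 3 SD above the vehicle-control mean, seen in both replicates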
KCNQ2 W236L pot = potentiators of retigabine-insensitive KCNQ2 W236L, mechanism study for KCNQ2 potentiator project, cell-based, rat KCNQ2 W236L, CHO, automated patch clamp | shares compounds with KCNQ2 pot | automated patch clamp current | AID 2558, 2010 | current increase over 3SD of negative controls (%), active compounds read high, % at 25 µM | hit rate 10% among 940;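 active means current increase at least 3 SD of the untreated controls above them in both duplicate recordings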
Numbers stand for hits; i = inactive; nt = not tested or not shown; + = active, no number.

SMILES	KCNQ2 pot	KCNQ2 block	Kir21 conf inh	HEK293 Tl flux	others
Cc1ccc(C(=O)NC(=S)N(C)Cc2ccccc2)cc1	i	i	nt	nt
O=C(NCc1ccc(Cl)cc1)C1=Cc2cc(Cl)ccc2OC1	nt	i	nt	nt
Cc1ccc(S(=O)(=O)Oc2ccccc2/C=N/N=C(N)N)cc1	nt	i	46%	i
CCCCCN(C(=O)CCC(=O)OCC(=O)Nc1ccc(C)cc1F)c1c(N)n(CCCC)c(=O)[nH]c1=O	i	i	nt	nt
Cc1oc2ccc(OCc3ccccc3Cl)cc2c1C(=O)O	i	i	nt	nt
COc1ccc(C(O)(C2CCCCC2)C(CN2CCOCC2)c2ccccc2)cc1 (centres undefined)	nt	i	nt	nt
COc1ccc(-c2cn[nH]c2-c2ccc(OCC(=O)NN)cc2O)cc1	i	i	nt	nt
Cc1nc(SCC(=O)c2cccs2)c2oc3ccccc3c2n1	6.05	i	i	i	CHO-K1 ctr=i;KCNQ1 pot spec=i;KCNQ2 pot conf=i;Kir2-1 sel=i;KCNQ2 W236L pot=i
COc1ccc(CNCC(O)(c2ccccc2)c2ccc(F)cc2)cc1 (centres undefined)	nt	i	41.5%	i
Brc1cccc(CN2CCCCCC2)c1	i	i	nt	nt
CCn1c(CNC(=O)c2ccc(F)cc2)cc2ccccc21	i	i	nt	nt
CC(=O)Nc1ccc(N2C(C(C)=O)=NN(c3ccccc3)C2c2cccs2)cc1 (centres undefined)	i	i	nt	nt
Cn1c(-c2sc3cc(C(F)(F)F)cnc3c2-c2cccs2)n[nH]c1=S	i	i	nt	nt
CC(C)COc1ccc(C2NC(=O)NC2=O)cc1 (centres undefined)	nt	i	nt	nt
COc1ccc(CNCC(O)COc2ccc(C)cc2[N+](=O)[O-])cc1 (centres undefined)	nt	i	26.5%	i
COc1ccc(N2C(=O)CSC23C(=O)N2CCCc4cccc3c42)cc1 (centres undefined)	i	i	nt	nt
CCOC(=O)c1cnc2c(OC)cccc2c1Oc1ccccc1	nt	i	48.0%	i
CC1(C)C2CCC1(C)C(OC(=O)C[n+]1ccccc1)C2 (centres undefined)	nt	i	nt	nt
COc1ccc(-n2nc(C(=O)NCC(=O)NCC3CCCO3)c3ccccc3c2=O)c(OC)c1 (centres undefined)	i	i	nt	nt
CCCCN(C(=O)CCn1c(=O)oc2ccccc21)c1ccccc1	nt	i	49.0%	i
Cc1ccc(C(=O)NCc2ccncc2)cc1S(=O)(=O)Nc1cccc(C)c1C	nt	i	nt	nt
COc1ccc(C(CNC(=O)c2cc(C)oc2C)N2CCOCC2)cc1 (centres undefined)	i	i	nt	nt
CCc1ccc2c(c1)C1(C(=O)N2)N2CCCC2C(C(=O)c2ccc3ccccc3c2)C12C(=O)Nc1ccccc12 (centres undefined)	i	i	nt	nt
CCC(=O)N(CCC(Cc1ccccc1)c1ccc2c(c1)OCO2)Cc1ccccc1F (centres undefined)	nt	i	nt	nt
COC(=O)CN1C(=O)Nc2ccc(Br)cc2C1c1ccccc1Cl (centres undefined)	15	i	i	i	CHO-K1 ctr=i;KCNQ1 pot spec=+;KCNQ2 pot conf=38;Kir2-1 sel=i;KCNQ2 W236L pot=6.9%
SMILES	KCNQ2 pot	KCNQ2 block	Kir21 conf inh	HEK293 Tl flux	others
COc1ccc(CC(=O)Nc2ccccc2N2CCCC2)cc1OC	i	i	nt	nt
O=C1/C(=C/c2cccc(F)c2)SC(=S)N1NS(=O)(=O)c1ccccc1	i	i	nt	nt
Cc1[nH]c2ccccc2c1C(=O)C(=O)NCCOc1ccccc1	i	i	nt	nt
C=CCn1c(=O)c(C(=O)Nc2ccccc2C(=O)OCC)c(O)c2ccccc21	nt	i	nt	nt
O=C(Cc1ccc(Cl)cc1)NCc1ccccc1Cl	nt	i	nt	nt
Cc1cc(NC(=O)COc2c(C)cccc2C)no1	nt	i	nt	nt
Cc1cc(CN2CCCC(C(=O)Nc3cccc(-n4cccn4)c3)C2)cc(C)c1O (centres undefined)	nt	i	nt	nt
Cc1cc(C)n2nc(N)c(N=Nc3ccc(Cl)cc3)c2n1	i	i	nt	nt
NS(=O)(=O)c1ccc(CCNCc2cc(Br)ccc2OCc2ccccc2F)cc1	nt	i	64%	i
Nc1nc(SCC(=O)Nc2ccc(Oc3ccccc3)cc2)n[nH]1	i	i	nt	nt
O=C(Nc1ccccc1)Nc1ncc([N+](=O)[O-])s1	7.8	i	i	i	CHO-K1 ctr=i;KCNQ1 pot spec=90;KCNQ2 pot conf=15;Kir2-1 sel=i;KCNQ2 W236L pot=i
Cc1cc(=O)[nH]c2ccccc12	nt	i	nt	nt
COc1ccc(-c2[nH]ncc2CN2CCCN(C(=O)c3ccco3)CC2)cc1F	i	i	nt	nt
Cc1cccc(OCC(O)Cn2c(=N)n(Cc3ccccc3)c3ccccc32)c1 (centres undefined)	nt	i	32.0%	i
COc1ccc(CN2C(=O)C(C)=C(C)C2OC)cc1 (centres undefined)	nt	i	nt	nt
O=C(CCc1cccc(Cl)c1)N1CCCC(Nc2ccccc2)C1 (centres undefined)	i	-7	70%	i
O=C(O)c1cc2c(s1)-c1ccccc1CC2	i	i	nt	nt
CCN1CCN(c2oc(COc3ccc(-c4ccccc4)cc3)nc2C#N)CC1	nt	i	nt	nt
Nc1c(C(=O)N/N=C/c2cccnc2)cnn1-c1ccccc1	i	i	nt	nt
COc1ccc(CNC(=O)CSc2nc3c(oc4ccccc43)c(=O)n2CC2CCCO2)cc1 (centres undefined)	nt	i	nt	nt
O=C(CNS(=O)(=O)c1ccccc1)N/N=C\c1ccc(Cl)cc1	nt	i	nt	nt
c1ccc(-c2csc3ncnc(N4CCOCC4)c23)cc1	nt	i	nt	nt
O=C(CCc1c[nH]c2ccccc12)NCCc1ccc2c(c1)OCCO2	nt	i	nt	nt
C=CCNC(=S)NC(=O)c1ccc(C)c(Br)c1	5.7	i	i	i	CHO-K1 ctr=22;KCNQ1 pot spec=i;KCNQ2 pot conf=i;Kir2-1 sel=i
O=C(COc1ccccc1)NC1CCN(Cc2ccccc2)CC1	nt	i	nt	nt
Cc1cc(C)c2ccc(N)nc2c1O	12	i	i	i	CHO-K1 ctr=i;KCNQ1 pot spec=i;KCNQ2 pot conf=12;Kir2-1 sel=i;KCNQ2 W236L pot=i
CC1=C(C(=O)Nc2ccccc2)C(c2ccco2)C(C#N)=C(SCC(=O)OC(C)C)N1 (centres undefined)	i	i	nt	nt
